Source: PubChem BioAssay (Tox21)
Inconclusive results are not listed. Active and inactive are the calls of the source. Unless noted, calls come from the whole dose curve.

Experiments:
[1] = Nuclear factor erythroid 2-related factor 2/antioxidant responsive element (Nrf2/ARE) small molecule agonists: qHTS cell viability counter screen in human keratinocytes (AID 1919968; active = well fitted curve in the direction sought with a large enough effect in the repeat runs; an effect the other way counts as inactive or inconclusive; note: nearly all actives have a fitted effect of over 55% in size)
In short: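 KeratinoSens cells (HaCaT keratinocytes stably carrying an ARE-luciferase reporter) were seeded at 1,500 cells/well and rested 5 h at 37 C/5% CO2. They were then exposed to compounds in DMSO for 23 h. Viability was read by CellTiter-Fluor fluorescence after 1 h.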

[2] = Nuclear factor erythroid 2-related factor 2/antioxidant responsive element (Nrf2/ARE) small molecule agonists: luciferase reporter gene qHTS assay in human keratinocytes (AID 1919969); note: nearly all actives have a fitted effect of over 35% in size
[3] = target: Gonadotropin-releasing hormone receptor (Homo sapiens) (UniProt P30968); assay: Human gonadotropin-releasing hormone receptor (GnRHR) small molecule agonists, calcium flux assay in GnRHR-HEK293 cells (AID 1920063); note: nearly all actives have a fitted effect of over 35% in size
Chain of Gonadotropin-releasing hormone receptor (Homo sapiens) (P30968 whole entry, looked up): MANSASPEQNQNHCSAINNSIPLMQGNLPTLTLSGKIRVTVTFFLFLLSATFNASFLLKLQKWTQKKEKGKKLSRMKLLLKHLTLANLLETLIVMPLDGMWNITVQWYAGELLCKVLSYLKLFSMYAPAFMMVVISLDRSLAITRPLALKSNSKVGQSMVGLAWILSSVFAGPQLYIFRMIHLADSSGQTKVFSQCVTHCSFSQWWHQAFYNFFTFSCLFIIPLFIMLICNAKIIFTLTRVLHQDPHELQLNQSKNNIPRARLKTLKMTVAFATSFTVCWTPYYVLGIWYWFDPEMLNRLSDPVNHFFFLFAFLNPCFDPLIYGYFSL
In short: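 HEK293 cells stably expressing human GnRHR were plated 18 h at 37 °C, loaded with calcium dye 1 h at 37 °C, then given compound in agonist mode; fluorescence (Ex/Em 480/540) read kinetically for 3 min at 1 s intervals.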

[4] = target: KiSS-1 receptor (Homo sapiens) (UniProt Q969F8); assay: Human kisspeptin (KISS1R) small molecule agonists, calcium flux assay in KISS1R-HEK293 cells (AID 1920064; active = well fitted curve in the direction sought with a large enough effect in the repeat runs; an effect the other way counts as inactive or inconclusive)
Chain of KiSS-1 receptor (Homo sapiens) (Q969F8 whole entry, looked up): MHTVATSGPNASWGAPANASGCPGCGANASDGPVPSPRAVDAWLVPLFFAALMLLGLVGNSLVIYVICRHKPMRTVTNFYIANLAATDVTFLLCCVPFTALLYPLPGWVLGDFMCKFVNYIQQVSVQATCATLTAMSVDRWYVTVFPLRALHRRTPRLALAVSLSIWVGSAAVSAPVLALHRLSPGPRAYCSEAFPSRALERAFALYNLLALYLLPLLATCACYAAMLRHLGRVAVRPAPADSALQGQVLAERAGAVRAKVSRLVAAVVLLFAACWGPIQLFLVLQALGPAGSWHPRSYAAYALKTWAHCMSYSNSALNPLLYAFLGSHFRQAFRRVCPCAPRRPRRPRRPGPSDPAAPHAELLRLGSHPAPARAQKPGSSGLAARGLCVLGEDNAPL
In short: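 HEK293 cells stably expressing human KISS1R were plated 18 h at 37 °C, loaded with calcium dye for 1 h at 37 °C, then given compound by pin tool. Fluorescence (Ex/Em 480/540) was read kinetically for 3 min.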

[5] = G protein-coupled receptor (GPCR) small molecule agonists, calcium flux assay: HEK293 wild type cell line counter screen (AID 1920065)
In short: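 Cells were plated and cultured 18 h at 37 C/5% CO2, then loaded with calcium dye for 1 h at 37 C. Compounds in DMSO were pin-transferred in agonist mode, and fluorescence (Ex/Em 480/540) was read kinetically for 3 min at 1 s intervals.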

[6] = p53 small molecule agonists, cell-based qHTS assay with human liver microsomes (AID 1963577);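 note: p53 response element beta-lactamase reporter cells with liver microsomes plus NADPH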
In short: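 With metabolic activation: human liver microsomes (0.5 mg/mL final) plus NADPH (0.5 mg/mL final) added alongside compounds to p53RE-bla cells; 16 h 37 C exposure; beta-lactamase read by LiveBLAzer fluorescence.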

[7] = p53 small molecule agonists, cell-based qHTS assay with rat liver microsomes (AID 1963578)
In short: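 Metabolic activation by rat liver microsomes and NADPH, each 0.5 mg/mL final, added right after compounds to p53RE-bla reporter cells (4,000/well, plated 5 h earlier). 16 h at 37 C, then LiveBLAzer substrate for 2 h at room temperature in the dark; fluorescence read-out.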

[8] = p53 small molecule agonists, cell-based qHTS assay with human liver microsomes: qHTS cell viability counter screen (AID 1963579); note: nearly all actives have a fitted effect of over 45% in size
In short: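 Metabolic activation used human liver microsomes and NADPH, both 0.5 mg/mL final, over 16 hours at 37 C on p53RE-bla cells (4,000/well). Cytotoxicity measured by CellTiter-Glo luminescence, 30 min at room temperature.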

[9] = p53 small molecule agonists, cell-based qHTS assay with rat liver microsomes: qHTS cell viability counter screen (AID 1963580); note: nearly all actives have a fitted effect of over 45% in size
In short: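 In HCT-116 cells carrying a p53 response element-bla reporter, compounds were metabolically activated in situ by rat liver microsomes with NADPH over 16 h. Cell ATP content then served as the cytotoxicity measure.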

[10] = target: 5-hydroxytryptamine receptor 2A (Homo sapiens) (UniProt P28223); assay: 5-hydroxytryptamine receptor 2A (HTR2A) small molecule antagonists, cell-based qHTS assay (AID 1963586); note: nearly all actives have a fitted effect of over 45% in size
Chain of 5-hydroxytryptamine receptor 2A (Homo sapiens) (P28223 whole entry, looked up): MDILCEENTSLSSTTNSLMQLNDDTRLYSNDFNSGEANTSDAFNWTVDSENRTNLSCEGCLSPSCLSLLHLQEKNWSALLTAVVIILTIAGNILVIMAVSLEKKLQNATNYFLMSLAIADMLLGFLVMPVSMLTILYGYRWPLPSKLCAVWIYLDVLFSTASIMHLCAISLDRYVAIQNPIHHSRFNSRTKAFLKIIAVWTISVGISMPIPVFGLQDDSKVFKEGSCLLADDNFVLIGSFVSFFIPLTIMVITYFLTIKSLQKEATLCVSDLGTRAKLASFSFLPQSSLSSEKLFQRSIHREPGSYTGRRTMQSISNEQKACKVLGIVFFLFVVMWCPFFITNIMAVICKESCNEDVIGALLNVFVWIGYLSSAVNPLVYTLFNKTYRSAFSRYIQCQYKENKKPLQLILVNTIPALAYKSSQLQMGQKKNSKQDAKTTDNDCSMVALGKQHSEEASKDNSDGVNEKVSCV
In short: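 Antagonist-mode intracellular calcium assay: DOI (4 nM) added after 5 min compound pre-incubation at room temperature to dye-loaded HTR2A-CHO cells. Fluorescence followed for 3 min, sampled every second.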

[11] = target: 5-hydroxytryptamine receptor 2A (Homo sapiens) (UniProt P28223); assay: 5-hydroxytryptamine receptor 2A (HTR2A) small molecule agonists, cell-based qHTS assay (AID 1963587); note: nearly all actives have a fitted effect of over 30% in size
In short: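 HTR2A-CHO cells, plated 18 h at 37 C/5% CO2, dye-loaded 1 h at 37 C; compounds in DMSO added by pin tool (agonist mode). Intracellular calcium flux read as kinetic fluorescence on FDSS over 2 min at 1 s intervals.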

[12] = target: Muscarinic acetylcholine receptor M1 (Homo sapiens) (UniProt P11229); assay: Cholinergic receptor muscarinic 1 (CHRM1) small molecule antagonists, cell-based qHTS assay (AID 1963588); note: nearly all actives have a fitted effect of over 40% in size
Chain of Muscarinic acetylcholine receptor M1 (Homo sapiens) (P11229 whole entry, looked up): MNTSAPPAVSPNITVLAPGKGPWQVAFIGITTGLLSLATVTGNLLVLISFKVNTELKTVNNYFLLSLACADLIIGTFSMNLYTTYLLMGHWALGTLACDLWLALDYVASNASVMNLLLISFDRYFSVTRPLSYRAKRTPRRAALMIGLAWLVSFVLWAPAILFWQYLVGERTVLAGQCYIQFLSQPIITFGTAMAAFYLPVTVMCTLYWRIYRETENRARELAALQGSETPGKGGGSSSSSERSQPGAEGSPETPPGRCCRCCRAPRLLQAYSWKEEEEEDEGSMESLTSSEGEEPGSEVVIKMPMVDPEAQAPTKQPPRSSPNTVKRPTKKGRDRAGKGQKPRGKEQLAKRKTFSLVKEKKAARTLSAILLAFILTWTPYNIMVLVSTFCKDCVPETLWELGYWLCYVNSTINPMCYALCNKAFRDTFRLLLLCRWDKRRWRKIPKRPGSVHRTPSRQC
In short: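 CHRM1-CHO calcium-flux assay, antagonist mode. Cells were seeded 18 h, dye-loaded 1 h at 37 C and given compound for 5 min at RT, then acetylcholine was added at 50nM. FDSS fluorescence was read 3 min; 15 concentrations, three runs.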

[13] = target: Muscarinic acetylcholine receptor M1 (Homo sapiens) (UniProt P11229); assay: Cholinergic receptor muscarinic 1 (CHRM1) small molecule agonists, cell-based qHTS assay (AID 1963589); note: nearly all actives have a fitted effect of over 35% in size
In short: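 CHO cells stably expressing human CHRM1, seeded 18 h at 37 C/5% CO2, dye-loaded 1 h at 37 C, then given compound in agonist mode; intracellular calcium fluorescence read kinetically at 1 s intervals. Fifteen concentrations, three independent runs.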

[14] = cAMP Responsive Elements (CRE) small molecule agonists, cell-based qHTS assay (AID 1963590)
In short: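 CRE-bla HEK 293T cells in DMEM with 10% dialyzed FBS, NEAA, pyruvate and 25 mM HEPES were plated 18 h at 37 C/5% CO2, then exposed to compounds in DMSO for 3 h before LiveBLAzer B/G FRET substrate addition.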

[15] = cAMP Responsive Elements (CRE) small molecule antagonists, cell-based qHTS assay (AID 1963591; active = well fitted inhibition curve with a large enough effect in the signal ratio in the repeat runs, not every such curve was filed as active; the % refers to the signal ratio)
In short: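 CRE-bla HEK293T cells were plated 18 h at 37 °C/5% CO2, pinned with compound in DMSO, then stimulated with NKH477 at 0.25 uM final for 3 h. LiveBLAzer B/G FRET substrate was added and plates incubated 2 h at room temperature.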

[16] = target: Beta-2 adrenergic receptor (Homo sapiens) (UniProt P07550); assay: Adrenergic beta2 receptor (ADRB2) small molecule antagonists, cell-based qHTS assay (AID 1963592); note: series mostly up to about 92 µM; nearly all actives have a fitted effect of over 50% in size
Chain of Beta-2 adrenergic receptor (Homo sapiens) (P07550 whole entry, looked up): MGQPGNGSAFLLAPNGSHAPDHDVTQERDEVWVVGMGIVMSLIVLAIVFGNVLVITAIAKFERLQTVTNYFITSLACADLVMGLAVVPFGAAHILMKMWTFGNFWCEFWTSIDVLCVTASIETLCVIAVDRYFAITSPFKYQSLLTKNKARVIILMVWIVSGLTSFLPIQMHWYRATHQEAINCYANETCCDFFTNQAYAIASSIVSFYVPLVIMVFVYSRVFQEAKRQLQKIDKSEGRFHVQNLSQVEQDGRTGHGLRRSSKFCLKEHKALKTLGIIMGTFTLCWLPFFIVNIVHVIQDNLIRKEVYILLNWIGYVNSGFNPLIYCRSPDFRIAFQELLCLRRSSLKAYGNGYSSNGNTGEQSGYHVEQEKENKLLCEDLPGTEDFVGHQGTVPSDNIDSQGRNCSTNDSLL
In short: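 Cells (CHO, stable ADRB2 overexpression) incubated 18-20hr at 37C; compounds added from DMSO; agonist mix (1nM isoproterenol, 100uM IBMX, 25uM Ro-20-1724) added; 0.5hr RT; d2-cAMP and anti-cAMP-cryptate added; 1hr RT; 665/615 nm read.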

[17] = target: D(2) dopamine receptor (Homo sapiens) (UniProt P14416); assay: Dopamine D2 receptor (DRD2) small molecule agonists, cell-based qHTS assay (AID 1963594); note: nearly all actives have a fitted effect of over 35% in size
Chain of D(2) dopamine receptor (Homo sapiens) (P14416 whole entry, looked up): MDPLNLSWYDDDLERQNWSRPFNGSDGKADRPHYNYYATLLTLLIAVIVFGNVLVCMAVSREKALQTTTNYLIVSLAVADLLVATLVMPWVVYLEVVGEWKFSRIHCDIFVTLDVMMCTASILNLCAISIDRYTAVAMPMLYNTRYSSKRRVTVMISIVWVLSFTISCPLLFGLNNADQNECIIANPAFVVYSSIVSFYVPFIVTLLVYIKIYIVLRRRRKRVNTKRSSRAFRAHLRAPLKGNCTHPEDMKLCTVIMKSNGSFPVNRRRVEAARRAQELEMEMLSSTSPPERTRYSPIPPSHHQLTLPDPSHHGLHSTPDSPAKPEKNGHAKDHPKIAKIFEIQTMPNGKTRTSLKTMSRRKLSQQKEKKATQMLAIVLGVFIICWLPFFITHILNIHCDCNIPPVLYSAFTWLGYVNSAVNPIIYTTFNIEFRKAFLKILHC
In short: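 HEK293 cells stably expressing DRD2 were cultured 24 h at 37 C, then given Ro20-1724 (0.1 mM final) and compounds for 10 min at room temperature. NKH477 (200nM) was then added for 30 min. cAMP was read by HTRF.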

[18] = target: D(2) dopamine receptor (Homo sapiens) (UniProt P14416); assay: Dopamine D2 receptor (DRD2) small molecule antagonists, cell-based qHTS assay (AID 1963595; active = well fitted inhibition curve with a large enough effect in the signal ratio in the repeat runs, with a control signal flat; the % refers to the signal ratio)
In short: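 Cells were plated and grown for 24 h at 37 °C. Ro20-1724 (0.1 mM final) went in first, then compound for 10 min. NKH477 (200 nM) with quinpirole (12 nM) followed for 30 min at RT, then HTRF detection reagents for 1 h.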

[19] = target: Beta-2 adrenergic receptor (Homo sapiens) (UniProt P07550); assay: Adrenergic beta2 receptor (ADRB2) small molecule agonists, cell-based qHTS assay (AID 1963593);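 note: CHO cells stably overexpressing human ADRB2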
In short: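 CHO cells stably over-expressing ADRB2 were plated overnight at 37C, then dosed with compounds plus a stimulation mix containing 100uM IBMX and 25uM Ro-20-1724 for 0.5hr at room temperature. cAMP was measured by HTRF competition, 1hr.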

Measured: Potency

COCCOCCOCCOC
not listed: [19]
inactive: all other assays above

CCCCCCCCCCCC(=O)N(CC)CC
not listed: [15] | [19]
inactive: all other assays above

O=C(O)CCC(=O)C(=O)O
not listed: [19]
inactive: all other assays above

CC1(C)Cc2cccc(N)c2O1
not listed: [18]
inactive: all other assays above

CC1=C(CC=O)C(C)(C)CCC1
not listed: [19]
inactive: all other assays above

CCOC(=O)CC(CC(=O)OCC)(OC(C)=O)C(=O)OCC
not listed: [16] | [17] | [19]
inactive: all other assays above

CCNC(=O)NCCCOc1cccc(CN2CCCCC2)c1
inactive: all assays above

O=C(CN1CCN(Cc2ccc3c(c2)OCO3)CC1)N1c2ccccc2Sc2ccccc21
not listed: [16] | [19]
inactive: all other assays above

COC(=O)C(C)O (stereo not drawn)
not listed: [16] | [17]
inactive: all other assays above
